Source: the supplement of paper PMC10338343
± gives the standard deviation.

System: EfPiwi piRISC loaded with piRNA #1 (26 nt)
Experiment: pre-steady-state target cleavage rate (min^-1); auxiliary factor: 500 nM Ephydatia muelleri Gtsf1; guide: piRNA #1 5'p-UGAGGUAGUAGGUUGUAUAGUAUCCA; MIWI and MILI are mouse PIWI proteins and EfPiwi is from a freshwater sponge; tags in brackets are library labels; higher = faster piRNA-guided slicing of the target
Outline: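 With or without 500 nM GTSF1 partner protein, 1 nM active affinity-purified piRISC carrying one synthetic guide was mixed with 0.1 nM transcribed, DNA-blocked target RNA library in HEPES–potassium acetate buffer at 33 °C for 0–8 or 0–960 min. Uncleaved targets were sequenced and normalised to depth and to weakly complementary targets, three trials were pooled, and k3 was capped at 0.0001 min^-1. The pre-steady-state cleavage rate came from a burst-and-steady-state fit.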

First: GGAGUGGAUAUAUACAACCUACUACCUCA
Second: GGAGAGGUUACUAUACAACCUACUUCCUCA
The “pre-steady-state target cleavage rate” value of the first is higher: 0.0139 ± 0.0066 for the first, 0.0033 ± 0.002 for the second.

GGAGACGAUACAAUACAACCUAGUACCUCA and GGAGACCUAUGAAUCACAACCUACUACCUCA are within error of each other in “pre-steady-state target cleavage rate” value: 0.00289 ± 0.0015 for the first, 0.00389 ± 0.0034 for the second.

Compared with GGAGACCAUACUAUACAACCCUACUACCUCA, GGAGACCUAUGAUAUGUACCUAUUACCUCA is lower in “pre-steady-state target cleavage rate” value: 0.00693 ± 0.0035 for the first, less than 0.0001 for the second.

First: GGAGUGGAUACUAUACAACCUACUAUCCUCA
Second: GGAGAGAUACUAUACAACCUACUACCUCA
The “pre-steady-state target cleavage rate” value of the first is lower: 0.00685 ± 0.0028 for the first, 0.121 ± 0.054 for the second.

Compared with GGAGACGAUACUUUACAACCUACUUCCUCA, GGAGACCUUACUAUACAACCACUACCUCA is higher in “pre-steady-state target cleavage rate” value: 0.00221 ± 0.002 for the first, 0.0103 ± 0.0057 for the second.

Going from GGAGACCUAUGAUAUGUACCUACAUACCUCA to GGAGACCUAACUAUACAACCACUACCUCA, the “pre-steady-state target cleavage rate” value rises from less than 0.0001 to 0.00546 ± 0.0044.

GGAGAGGAUACAAUACAACCUACUUCCUCA and GGAGAGGAUACUAUACAACCUACUACUCA are within error of each other in “pre-steady-state target cleavage rate” value: 0.00257 ± 0.002 for the first, 0.00563 ± 0.0029 for the second.

GGAGUGGAAACUAUACAUCCUACUACCUCA and GGAGAGAAUACUAUACAACCUACUACCUCA are within error of each other in “pre-steady-state target cleavage rate” value: 0.0101 ± 0.0045 for the first, 0.0106 ± 0.0053 for the second.

Compared with GGAGACGAUACUAUACACACCUACUACCUCA, GGAGACCUAUGAUAUGUUCCUACUCCCUCA is lower in “pre-steady-state target cleavage rate” value: 0.0061 ± 0.0026 for the first, less than 0.0001 for the second.

GGAGUGGAUACUAUACGAACCUACUACCUCA and GGAGACCAUACUAUACACACCUACUACCUCA are within error of each other in “pre-steady-state target cleavage rate” value: 0.00789 ± 0.0039 for the first, 0.00511 ± 0.0031 for the second.

First: GGAGACCUAUGAUAUGUUCCUACAACGUCA
Second: GGAGUGGAUACUAUACAACUCUACUACCUCA
The “pre-steady-state target cleavage rate” value of the first is lower: less than 0.0001 for the first, 0.00493 ± 0.003 for the second.

GGAGACGAUACUAUACAACCUACUCACCUCA and GGAGAGGAAACUAUACAUCCUACUACCUCA are within error of each other in “pre-steady-state target cleavage rate” value: 0.00418 ± 0.0019 for the first, 0.00711 ± 0.0026 for the second.

GGAGAGGAUACUAUACAACCUUGUACCUCA and GGAGACCAUACUAUACAACCUACUACUCUCA are within error of each other in “pre-steady-state target cleavage rate” value: 0.00294 ± 0.0029 for the first, 0.00773 ± 0.0036 for the second.

GGAGACGAUACUAUACAACCUUCUACGUCA and GGAGUGGAUACUAUACAAGCUACAACCUCA are within error of each other in “pre-steady-state target cleavage rate” value: 0.00448 ± 0.0019 for the first, 0.00371 ± 0.0018 for the second.

GGAGACGAUACUAUACAACCUAGUAGCUCA and GGAGACCAUACUAUACAACCAACUUCCUCA are within error of each other in “pre-steady-state target cleavage rate” value: 0.00474 ± 0.0023 for the first, 0.00509 ± 0.0046 for the second.

First: GGAGAGGAUACUAUACAACUCUACUACCUCA
Second: GGAGACGAUACUAAACAACCUACUACCUCA
The “pre-steady-state target cleavage rate” value of the first is lower: 0.00443 ± 0.0043 for the first, 0.0292 ± 0.012 for the second.

GGAGACCAAACUAUACAACCAACUACCUCA and GGAGACGAUACUUUACAACCUACUACCUCA are within error of each other in “pre-steady-state target cleavage rate” value: 0.00588 ± 0.003 for the first, 0.00691 ± 0.0033 for the second.

GGAGACGAUACUAUACGAACCUACUACCUCA and GGAGAGGAUACUAUACAACCUACUAGCUGA are within error of each other in “pre-steady-state target cleavage rate” value: 0.00658 ± 0.0033 for the first, 0.00408 ± 0.002 for the second.

GGAGACCUAUGAUAUGUUGCAACUACCACA and GGAGACCUAUGAUAACAAGGAACUACCUCA cannot be ordered by “pre-steady-state target cleavage rate” value: less than 0.0001 for the first, less than 0.0001 for the second.

First: GGAGAGGAUACUAUACAACCUAGUACCUGA
Second: GGAGACCUAUGUAUACAACCAAGUACCUCA
The “pre-steady-state target cleavage rate” value of the first is higher: 0.00379 ± 0.0015 for the first, less than 0.0001 for the second.
